From PubChem BioAssay (Tox21) come the findings set out here.

The nature of assay [1]: qHTS assay to identify small molecule agonists of the RXR signaling pathway - cell viability counter screen (AID 1159529). For activity change, negative = cytotoxicity: series mostly up to about 77 µM; % is set by controls: 0 for no effect and ±100 for the full control effect. Note: nearly all actives have a fitted effect of over 50% in size. Note: potency is the fitted concentration of half-maximal effect. The procedure, abridged: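 RXR-alpha-UAS-bla HEK 293T cells in medium with 2% charcoal-stripped FBS were pre-incubated 5 hr, then compound-treated 16 hr at 37 C. Viability was read by CellTiter-Glo luminescence in the same wells as the beta-lactamase assay, with tetraoctyl ammonium bromide as positive control.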
In general terms: Quantitative high-throughput screening tests each substance at several concentrations.

Assay [2] is described as follows: qHTS assay to identify small molecule antagonists of the retinoid acid receptor (RAR) signaling pathway - cell viability counter screen (AID 1159551). Note: % is set by controls: 0 for no effect and ±100 for the full control effect; nearly all actives have a fitted effect of over 35% in size. The method in brief: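 Measured by luminescent ATP detection, viability reflects C3RL4 cells treated 6 h at 37 C with test chemicals in the presence of 1 uM (final) retinol.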
Assay [3] can be described thus: qHTS assay to identify small molecule antagonists of the retinoic acid receptor (RAR) signaling pathway (AID 1159552; note: % is set by controls: 0 for no effect and ±100 for the full control effect; nearly all actives have a fitted effect of over 50% in size). The procedure, abridged: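 Retinol signaling pathway inhibitors screened in C3RL4 RARE-luciferase reporter cells seeded overnight at 37 C, then compounds added with 1 uM (final) retinol as pathway substrate. After 6 hr at 37 C, luciferase luminescence read after 30 min at room temperature.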

The nature of assay [4]: qHTS assay to identify small molecule agonists of the retinoic acid receptor (RAR) signaling pathway (AID 1159553). Note: potency is the fitted concentration of half-maximal effect. The procedure, abridged:
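6 hr compound exposure (DMSO vehicle) of overnight-plated C3RL4 RARE-luc cells at 37 C; luminescence quantified after 30 min RT with luciferase reagent.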

The nature of assay [5]: qHTS assay to identify small molecule antagonists of the estrogen related receptor (ERR) signaling pathway from Tox21 library - cell viability counter screen (AID 1224834). For viability change, negative = cytotoxic: % is set by controls: 0 for no effect and ±100 for the full control effect. Note: nearly all actives have a fitted effect of over 30% in size. Note: potency is the fitted concentration of half-maximal effect. The procedure, abridged: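 Seeded ERR cells were rested 6 h at 37 C/5% CO2 before compounds, positive and negative controls or DMSO were added. Incubation continued for 17.5 h, and viability was then quantified by CellTiter-Fluor fluorescence.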

Assay [6] in a line: qHTS assay to identify small molecule agonists of the constitutive androstane receptor (CAR) signaling pathway - cell viability counter screen (AID 1224836). Note: series mostly up to about 92 µM; % is set by controls: 0 for no effect and ±100 for the full control effect; nearly all actives have a fitted effect of over 45% in size. The method in brief:
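HepG2 cells stably carrying hCAR and a CYP2B6-2.2kb reporter; 15-concentration compounds plus PK11195 (final 0.75 uM), 23 hr at 37 C/5% CO2. Viability read by CellTiter-Fluor fluorescence.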

Assay [7] in a line: qHTS assay to identify small molecule antagonists of the constitutive androstane receptor (CAR) signaling pathway - cell viability counter screen (AID 1224837). Note: series mostly up to about 92 µM; % is set by controls: 0 for no effect and ±100 for the full control effect; nearly all actives have a fitted effect of over 45% in size. The procedure, abridged: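 To flag cytotoxic false antagonists, HepG2 hCAR/CYP2B6-2.2kb cells were treated 23 hr with 15-concentration compound series and 50 nM CITCO at 37 C/5% CO2; CellTiter-Fluor fluorescence was the measured end point.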

Assay [8] deals with Nuclear receptor subfamily 1 group I member 3 (Homo sapiens) (UniProt Q14994). Briefly: qHTS assay to identify small molecule antagonists of the constitutive androstane receptor (CAR) signaling pathway (AID 1224838).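 Note: HepG2 cells stably expressing hCAR with CYP2B6 luciferase reporter stimulated by CITCO; nearly all actives have a fitted effect of over 40% in size.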 Note: potency is the fitted concentration of half-maximal effect. The method in brief:
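Human hepatoma HepG2 cells expressing hCAR and a CYP2B6 promoter (2.2 kb) luciferase construct; compound titration (15 points) with 50 nM CITCO final, 24 h at 37 C/5% CO2; luminescence via ONE-Glo after 30 min at room temperature.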

The target is the same in assay [9]. Briefly: qHTS assay to identify small molecule agonists of the constitutive androstane receptor (CAR) signaling pathway (AID 1224839). Note: nearly all actives have a fitted effect of over 15% in size. Note: potency is the fitted concentration of half-maximal effect. The procedure, abridged:
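HepG2 cells stably co-transfected with hCAR and a CYP2B6-2.2kb luciferase reporter; compounds at 15 concentrations with 0.75 uM PK11195 present. After 24 hr at 37 C, luciferase read by ONE-Glo luminescence.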

The target of assay [10] is Thyrotropin receptor (Homo sapiens) (UniProt P16473). Briefly: qHTS assay to identify small molecule agonists of the thyroid stimulating hormone receptor (TSHR) signaling pathway (AID 1224843; calls by dose curve; note: % is set by controls: 0 for no effect and ±100 for the full control effect; nearly all actives have a fitted effect of over 45% in size). The method in brief:
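Agonist-mode screen: TSHR HEK293 cells received test chemicals for half an hour at room temperature, then HTRF cAMP detection reagents for one hour prior to fluorescence measurement. Each chemical ran as a 15-concentration series, triplicated.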

A short description of assay [11]: qHTS assay to identify small molecule antagonists of the estrogen related receptor (ERR) signaling pathway - cell viability counter screen (AID 1224818). Note: series mostly up to about 46 µM; % is set by controls: 0 for no effect and ±100 for the full control effect. The procedure, abridged: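 Compounds dissolved in DMSO were applied to ERR cells seeded at 2,000 per well 6 h earlier. Cell viability followed 17.5 h later via 30-min CellTiter-Fluor fluorescence.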
Assay [12] in a line: qHTS assay to identify small molecule antagonists of the estrogen related receptor signaling pathway with the pleiotropic PPARgamma coactivator (PGC) cell viability counter screen (AID 1224822; note: series mostly up to about 46 µM; % is set by controls: 0 for no effect and ±100 for the full control effect). The procedure, abridged: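 Counter screen for cell viability: PGC/ERR cells, 6 h pre-incubation after plating, 17.5 h compound exposure at 37 C, fluorescence from CellTiter-Fluor after 30 min.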

The target of assay [13] is Luciferin 4-monooxygenase (Photinus pyralis) (UniProt P08659). Briefly: qHTS assay to identify small molecule inhibitors of firefly luciferase (AID 1224835). Note: series mostly up to about 120 µM; % is set by controls: 0 for no effect and ±100 for the full control effect; nearly all actives have a fitted effect of over 25% in size. The procedure, abridged:
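Biochemical qHTS: compounds run as interplate titrations against purified firefly enzyme, with D-luciferin and ATP each at its KM concentration. Light output recorded by CCD imaging.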

The nature of assay [14]: qHTS assay to identify small molecule antagonists of the estrogen related receptor signaling pathway with the pleiotropic PPARgamma coactivator (PGC) from Tox21 10K library - cell viability counter screen (AID 1224840; active = well fitted cell-killing curve with a large enough effect in the repeat runs, not every such curve was filed as active; note: nearly all actives have a fitted effect of over 40% in size; note: potency is the fitted concentration of half-maximal effect). The method in brief: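 Seeded PGC/ERR cells (2,000/well, 6 h, 37 C/5% CO2) get compound by pin tool; 17.5 h incubation at 37 C; CellTiter-Fluor added, 30 min, fluorescence measured.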

Assay [15] is described as follows: qHTS assay to identify small molecule antagonists of the estrogen related receptor signaling pathway with the pleiotropic PPARgamma coactivator (PGC) from Tox21 10K library (AID 1224841; call rule not given here; note: potency is the fitted concentration of half-maximal effect; actives are mostly falling curves and most rising ones were filed inactive; nearly all actives have a fitted effect of over 50% in size). The method in brief: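 Test chemicals dissolved in DMSO were applied to pre-incubated (6 h) PGC/ERR cells at 2,000 cells/well for an 18 h, 37 C treatment; reporter luminescence was then read using One-Glo.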

Assay [16] in a line: qHTS assay to identify small molecule agonists of the estrogen related receptor signaling pathway with the pleiotropic PPARgamma coactivator (PGC) from Tox21 10K library (AID 1224842). Note: % is set by controls: 0 for no effect and ±100 for the full control effect; nearly all actives have a fitted effect of over 15% in size. The method in brief:
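PGC/ERR reporter cell line, 2,000 cells per well, incubated 6 h at 37 C before 23 nL compound in DMSO was added. After 18 h at 37 C, One-Glo luminescence read following 30 min at room temperature.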

Inconclusive results are not listed. A number with no mark means an inactive call. Activity calls are given as the source filed them. Unless noted, calls come from the whole dose curve; as a rule, active = well fitted curve in the direction sought with a large enough effect in the repeat runs; inconclusive = weak or mixed curves; inactive = no such curve, though single readings can be large; an effect the other way counts as inactive or inconclusive.

Sequence of Nuclear receptor subfamily 1 group I member 3 (Homo sapiens) (Q14994 whole entry, looked up): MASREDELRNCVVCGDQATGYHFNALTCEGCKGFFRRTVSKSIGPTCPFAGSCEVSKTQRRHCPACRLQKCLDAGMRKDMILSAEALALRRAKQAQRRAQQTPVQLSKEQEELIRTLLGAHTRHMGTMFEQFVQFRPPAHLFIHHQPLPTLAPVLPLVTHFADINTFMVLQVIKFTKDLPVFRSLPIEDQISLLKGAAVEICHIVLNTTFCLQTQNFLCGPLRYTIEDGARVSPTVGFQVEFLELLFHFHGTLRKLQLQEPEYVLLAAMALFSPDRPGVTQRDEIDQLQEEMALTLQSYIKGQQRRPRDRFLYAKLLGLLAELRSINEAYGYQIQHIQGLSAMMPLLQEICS
Sequence of Thyrotropin receptor (Homo sapiens) (P16473 whole entry, looked up): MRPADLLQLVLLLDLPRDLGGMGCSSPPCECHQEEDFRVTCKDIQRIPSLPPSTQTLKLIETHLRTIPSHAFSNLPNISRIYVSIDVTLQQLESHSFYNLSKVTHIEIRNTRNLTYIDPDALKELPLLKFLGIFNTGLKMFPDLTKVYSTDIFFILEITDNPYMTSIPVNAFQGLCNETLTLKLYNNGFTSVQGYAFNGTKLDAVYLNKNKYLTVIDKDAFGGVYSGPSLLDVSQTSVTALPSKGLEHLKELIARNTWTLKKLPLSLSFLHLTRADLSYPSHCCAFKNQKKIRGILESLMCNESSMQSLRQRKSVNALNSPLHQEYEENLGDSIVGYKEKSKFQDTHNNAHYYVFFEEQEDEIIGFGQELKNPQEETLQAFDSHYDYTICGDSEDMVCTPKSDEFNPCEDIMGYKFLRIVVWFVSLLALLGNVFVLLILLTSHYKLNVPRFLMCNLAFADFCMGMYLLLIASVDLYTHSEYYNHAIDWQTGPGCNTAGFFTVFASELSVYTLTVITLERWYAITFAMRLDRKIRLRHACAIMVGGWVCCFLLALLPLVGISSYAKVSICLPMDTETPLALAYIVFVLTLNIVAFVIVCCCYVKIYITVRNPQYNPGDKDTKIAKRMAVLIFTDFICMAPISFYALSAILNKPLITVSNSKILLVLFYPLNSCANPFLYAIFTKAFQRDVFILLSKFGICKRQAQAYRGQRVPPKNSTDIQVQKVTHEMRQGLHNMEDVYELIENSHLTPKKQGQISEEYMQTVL
Sequence of Luciferin 4-monooxygenase (Photinus pyralis) (P08659 whole entry, looked up): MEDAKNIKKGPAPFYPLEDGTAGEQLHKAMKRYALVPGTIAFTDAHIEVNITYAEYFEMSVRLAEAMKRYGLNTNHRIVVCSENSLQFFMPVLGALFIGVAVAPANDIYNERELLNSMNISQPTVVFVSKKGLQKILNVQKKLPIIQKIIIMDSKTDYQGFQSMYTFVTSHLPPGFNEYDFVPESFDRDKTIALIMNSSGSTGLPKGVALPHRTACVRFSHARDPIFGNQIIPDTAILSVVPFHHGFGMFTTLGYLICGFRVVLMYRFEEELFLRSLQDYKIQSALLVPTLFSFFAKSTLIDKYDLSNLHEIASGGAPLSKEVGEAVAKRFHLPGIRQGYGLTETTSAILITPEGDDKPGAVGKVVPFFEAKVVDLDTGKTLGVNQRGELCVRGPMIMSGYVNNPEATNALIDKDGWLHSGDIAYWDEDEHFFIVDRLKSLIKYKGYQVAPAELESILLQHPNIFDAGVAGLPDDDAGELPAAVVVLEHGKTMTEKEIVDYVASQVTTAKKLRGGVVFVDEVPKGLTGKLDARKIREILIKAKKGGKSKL

As to `CN(C)c1ccc(/C=C/c2ccc([N+](=O)[O-])cc2)cc1`, the activity change, negative = cytotoxicity in [1] was -5.22% [at 6.97 µM]; in [2], -0.286% [at 8.39 µM]; in [7] it was 11.7% [at 8.39 µM]. The results for the activity, negative = inhibition in assay [3] and in assay [8] were 84.6% [at 8.39 µM] and 47.3% [at 8.39 µM], respectively. Also, the Potency was 0.219 µM (active) in [4] and 0.872 µM (active) in assay [9]. The viability change, negative = cytotoxic in [5] was 1.01% [at 8.39 µM]; in assay [6], 5.96% [at 8.39 µM]. Moreover, the activation in assay [10] was -1.26% [at 8.39 µM].

As to `OC(CN1CCC(Cc2ccc(F)cc2)CC1)c1ccc(Cl)cc1` (stereo not given), the Potency result in assay [1], in assay [2], in [3], in assay [5], in assay [13] and in [9] was “inactive” in each case. Besides, the outcome in assay [11] and in assay [12] was inactive. In addition, in [8], the Potency is 23.7 µM (active).

As to `CCC(C)O` (stereo not given), the Potency entry in [1], in [2], in assay [3], in [4], in [5] and in assay [6] was “inactive” each time. Also, the Potency entry in assay [7], in assay [8], in [9], in [14] and in assay [10] was “inactive” throughout.

Regarding `Cc1ccc(C(C)OC(=O)C2(C)CCC(C(=O)O)C2(C)C)cc1` (stereo not given), the Potency result in assay [1], in assay [2], in [3], in assay [4], in [5] and in assay [13] was “inactive” each time. In addition, the Potency result in assay [6], in assay [7], in assay [14] and in assay [10] was “inactive” throughout.

For the compound `CCCCCCOC(=O)NC(=N)c1ccc(NCc2nc3cc(C(=O)N(CCC(=O)OCC)c4ccccn4)ccc3n2C)cc1`, the Potency is 10.7 µM (active) in assay [1], 29.8 µM (active) in assay [5], 29.8 µM (active) in assay [14] and 16.8 µM (active) in assay [15]. For the same compound, the Potency result in [2], in assay [3], in assay [4], in assay [6], in assay [7] and in assay [8] was “inactive” in each case. Besides, the Potency entry in [16] was “inactive”.

As for `CCCCC(CC)COC(=O)COc1ccc(Cl)cc1Cl` (stereo not given), the Potency result in [1], in assay [2], in assay [3], in [4], in [5] and in assay [6] was “inactive” each time. The Potency result in assay [7], in [14] and in assay [10] was “inactive” in each case.

Take `ClCCOCCOCCCl`: the Potency entry in assay [1], in assay [2], in assay [3], in assay [4], in assay [5] and in assay [13] was “inactive” each time. The Potency result in assay [6], in [7], in assay [14] and in [16] was “inactive” each time.

Take `CC(C)OC(=O)C(C)N(C(=O)c1ccccc1)c1ccc(F)c(Cl)c1` (stereo not given): the Potency result in assay [1], in [2], in assay [3], in [4], in assay [13] and in assay [7] was “inactive” in each case. Besides, the Potency entry in [8] and in [16] was “inactive” each time. The Potency was 48.6 µM (active) in assay [9] and 21.7 µM (active) in assay [15].

Take `O=C(O)c1ccc(-n2nc(-c3ccccc3O)nc2-c2ccccc2O)cc1`: the Potency entry in assay [1], in assay [2], in assay [3], in assay [13], in [6] and in [7] was “inactive” each time. The Potency entry in [9], in assay [14] and in assay [16] was “inactive” each time. For the same compound, the Potency was 23.7 µM (active) in assay [5] and 10.6 µM (active) in assay [15].

As to `COC(C)OC`, the Potency result in [1], in assay [2], in assay [3], in assay [4], in [5] and in assay [13] was “inactive” each time. Moreover, the Potency result in assay [6], in [7], in assay [14] and in [16] was “inactive” in each case.

For `CCCCC`, the Potency result in assay [1], in assay [2], in assay [3], in assay [4], in assay [5] and in assay [13] was “inactive” each time. Moreover, the Potency result in assay [6], in [7] and in assay [14] was “inactive” throughout.
